Results from the supplement of paper PMC8866396.
± gives the standard deviation of the averaged measurements.

How the values were obtained:
IL-6-GFP PC-9GR = test: cell viability (CCK-8 OD) relative to DMSO control (fraction of control); higher = more viable cells; conditions: compound concentration: 10 uM; treatment time: 48 h
Procedure, shortened: (§1)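 In 96-well plates, 3000 cells/well of PC-9 or PC-9GR lung cancer cells with lentiviral IL-6-GFP overexpression received each compound of a purchased 510-compound library at a final 10 μM for 48 h. Viability, measured by CCK-8 absorbance, is each well's optical density relative to the vehicle control well. Data come from two independent replicates.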

IL-6-GFP PC-9 = test: as above; conditions: compound concentration: 10 uM; treatment time: 48 h
Procedure, shortened: as §1

SMILES	cell viability (IL-6-GFP PC-9GR)	cell viability (IL-6-GFP PC-9)
O=NN(CCCl)C(=O)NC1CCCCC1 [Lomustine]	1.05 ± 0.07	0.9506 ± 0.0079
CC(CCC(=O)[O-])C1CCC2C3C(O)CC4CC(O)CCC4(C)C3CC(O)C12C.[Na+] (stereo not given) [Sodium cholate]	0.344 ± 0.23	0.997 ± 0.067
Cc1nnc(C(=O)NC(C)(C)c2nc(C(=O)NCc3ccc(F)cc3)c([O-])c(=O)n2C)o1.[K+] [Raltegravir potassium]	1.37 ± 0.48	1.12 ± 0.16
COc1cc2nccc(Oc3ccc(NC(=O)C4(C(=O)Nc5ccc(F)cc5)CC4)cc3)c2cc1OC	0.886 ± 0.23	0.56 ± 0.041
Cc1c(N)c(=O)n(-c2ccccc2)n1C [4-Aminoantipyrine]	0.98 ± 0.13	1.212 ± 0.0049
CC(=O)c1c(C)c2cnc(Nc3ccc(N4CCNCC4)cn3)nc2n(C2CCCC2)c1=O.Cl	0.661 ± 0.17	0.694 ± 0.11
Nc1cc(C(Cl)=C(Cl)Cl)c(S(N)(=O)=O)cc1S(N)(=O)=O [Clorsulon]	1.21 ± 0.16	1.08 ± 0.11
NC(CC(=O)N1CCn2c(nnc2C(F)(F)F)C1)Cc1cc(F)c(F)cc1F (stereo not given) [Sitagliptin]	1.62 ± 0.63	1.14 ± 0.12
Clc1ccc(C(c2ccccc2Cl)C(Cl)Cl)cc1 (stereo not given) [Mitotane]	1.2 ± 0.1	0.958 ± 0.05
CC(OCC1(c2ccccc2)CCC2(CCC(=O)N2)CN1)c1cc(C(F)(F)F)cc(C(F)(F)F)c1 (stereo not given) [Rolapitant]	0.76 ± 0.035	0.853 ± 0.26
O=C(O)CCCCC1CCSS1 (stereo not drawn) [(+)-α-Lipoic acid]	1.26 ± 0.2	1.21 ± 0.024
COc1ccc2cc1Oc1ccc(cc1)CC1c3cc(c(OC)cc3CCN1C)Oc1c(O)c(OC)cc3c1C(C2)N(C)CC3 (stereo not given) [Fangchinoline]	1.18 ± 0.33	1.09 ± 0.13
NC(CO)(CO)CO.O=C(c1ccccc1)c1ccc2n1CCC2C(=O)O (stereo not given) [Ketorolac tromethamine salt]	0.948 ± 0.075	1.05 ± 0.19
C=CC(=O)Nc1cc(Nc2nccc(-c3cn(C)c4ccccc34)n2)c(OC)cc1N(C)CCN(C)C [Osimertinib (AZD9291)]	0.225 ± 0.073	0.372 ± 0.059
CC1CC2C3CCC4=CC(=O)C=CC4(C)C3(F)C(O)CC2(C)C1(O)C(=O)COP(=O)([O-])[O-].[Na+].[Na+] (stereo not given) [Dexamethasone Sodium Phosphate]	1.22 ± 0.16	0.831 ± 0.039
CC(C)(O)CNc1nc(Nc2ccnc(C(F)(F)F)c2)nc(-c2cccc(C(F)(F)F)n2)n1 [Enasidenib (AG-221)]	1.25 ± 0.65	1.03 ± 0.018
COc1ccc2cc1Oc1ccc(cc1)CC1c3c(cc4c(c3Oc3cc5c(cc3OC)CCN(C)C5C2)OCO4)CCN1C (stereo not given) [Cepharanthine]	0.8242 ± 0.0069	0.73 ± 0.15
O=c1[nH]c(=O)n(C2CCCO2)cc1F (stereo not given)	1.11 ± 0.023	1.01 ± 0.013
Cc1c(Cl)cccc1Nc1ccccc1C(=O)O [Tolfenamic Acid]	1.39 ± 0.44	1.18 ± 0.046
CCCCCCCCCCCC1=C(O)C(=O)C=C(O)C1=O [Embelin]	0.858 ± 0.075	1.12 ± 0.44

SMILES	cell viability (IL-6-GFP PC-9GR)	cell viability (IL-6-GFP PC-9)
COc1ccc2cc(CCC(C)=O)ccc2c1 [Nabumetone]	1.29 ± 0.24	1.11 ± 0.13
O=C(OCCOCCO)c1ccccc1Nc1cccc(C(F)(F)F)c1 [Etofenamate]	1.01 ± 0.29	1.24 ± 0.13
CC(C(=O)O)c1ccc2c(c1)Cc1cccnc1O2 (stereo not given) [Pranoprofen]	1.12 ± 0.019	1.25 ± 0.055
Nc1nc(Cl)nc2c1ncn2C1OC(CO)C(O)C1F (stereo not given) [Clofarabine]	0.5 ± 0.013	0.337 ± 0.13
CCc1nc(C(N)=O)c(Nc2ccc(N3CCC(N4CCN(C)CC4)CC3)c(OC)c2)nc1NC1CCOCC1 [Gilteritinib (ASP2215)]	0.333 ± 0.021	0.315 ± 0.11
C=CC1CN2CCC1CC2C(O)c1ccnc2ccc(OC)cc12.Cl.O.O (stereo not given) [Quinine HCl Dihydrate]	1.2 ± 0.21	1.19 ± 0.04
CC(C(=O)O)c1ccc2c(c1)[nH]c1ccc(Cl)cc12 (stereo not given) [Carprofen]	1.16 ± 0.41	0.265 ± 0.35
O=C([O-])Cc1ccccc1Nc1c(Cl)cccc1Cl.[K+] [Diclofenac Potassium]	1.25 ± 0.21	1.13 ± 0.18
CN1CCC(NC(=O)Nc2ccc(C#N)cc2)CC1c1nc2ccccc2[nH]1 (stereo not given)	0.848 ± 0.016	1.21 ± 0.033
CC1CCC2(C(=O)OC3OC(COC4OC(CO)C(OC5OC(C)C(O)C(O)C5O)C(O)C4O)C(O)C(O)C3O)CCC3(C)C(=CCC4C5(C)CC(O)C(O)C(C)(CO)C5CCC43C)C2C1C (stereo not given) [Asiaticoside]	1.06 ± 0.2	1.17 ± 0.021
Cl.NC1=NCC2c3ccccc3Cc3ccccc3N12 (stereo not given) [Epinastine HCl]	0.9943 ± 0.0026	1.22 ± 0.014
COc1c2ccoc2cc2oc(=O)ccc12 [Bergapten]	0.902 ± 0.041	0.8378 ± 0.0073
Cc1cnc(C(=O)NC2CCCCC/C=C\C3CC3(C(=O)NS(=O)(=O)C3CC3)NC(=O)C3CC(Oc4nc5ccccc5c5ccccc45)CN3C2=O)cn1 (stereo not given) [Paritaprevir (ABT-450)]	0.779 ± 0.2	0.874 ± 0.28
N#Cc1cc(NC(=O)C(=O)O)c(Cl)c(NC(=O)C(=O)O)c1.NC(CO)(CO)CO.NC(CO)(CO)CO [Lodoxamide Tromethamine]	1.14 ± 0.25	1.09 ± 0.083
COc1cccc2c1C(=O)c1c(O)c3c(c(O)c1C2=O)CC(O)(C(=O)CO)CC3OC1CC(N)C(OC2CCCCO2)C(C)O1 (stereo not given) [Pirarubicin]	0.33 ± 0.12	0.208 ± 0.13
COc1cc2c(Nc3ccc(Br)cc3F)ncnc2cc1OCC1CCN(C)CC1 [Vandetanib (ZD6474)]	0.578 ± 0.024	0.551 ± 0.059
CC1Oc2cc(cnc2N)-c2c(nn(C)c2C#N)CN(C)C(=O)c2ccc(F)cc21 (stereo not given)	0.802 ± 0.14	0.945 ± 0.12
CC(C)Cc1ccc(C(C)C(=O)O)cc1 (stereo not given) [Ibuprofen]	1.32 ± 0.12	1.06 ± 0.19
CC1(C)CCC(CN2CCN(c3ccc(C(=O)NS(=O)(=O)c4ccc(NCC5CCOCC5)c([N+](=O)[O-])c4)c(Oc4cnc5[nH]ccc5c4)c3)CC2)=C(c2ccc(Cl)cc2)C1 [Venetoclax (ABT-199, GDC-0199)]	0.907 ± 0.17	1.03 ± 0.15
COc1cc2nccc(Oc3ccc(NC(=O)NC4CC4)c(Cl)c3)c2cc1C(N)=O.CS(=O)(=O)O [lenvatinib Mesylate]	1.15 ± 0.17	0.265 ± 0.16

SMILES	cell viability (IL-6-GFP PC-9GR)	cell viability (IL-6-GFP PC-9)
Cn1c(=O)cc(N2CCCC(N)C2)n(Cc2cc(F)ccc2C#N)c1=O.O=C(O)CCC(=O)O (stereo not given) [Trelagliptin succinate]	0.825 ± 0.15	1.07 ± 0.15
COc1cc2nccc(Oc3ccc(NC(=O)NC4CC4)c(Cl)c3)c2cc1C(N)=O [Lenvatinib (E7080)]	1.11 ± 0.064	0.9 ± 0.081
Cc1nnc(C(C)C)n1C1CC2CCC(C1)N2CCC(NC(=O)C1CCC(F)(F)CC1)c1ccccc1 (stereo not given) [Maraviroc]	1.3 ± 0.033	0.945 ± 0.17
COc1cc2c(cc1OC)C1CC(OC(=O)C(N)C(C)C)C(CC(C)C)CN1CC2.Cc1ccc(S(=O)(=O)O)cc1.Cc1ccc(S(=O)(=O)O)cc1 (stereo not given) [Valbenazine tosylate]	0.833 ± 0.14	1.01 ± 0.084
CNC(=O)c1cc(Oc2ccc(NC(=O)Nc3ccc(Cl)c(C(F)(F)F)c3)cc2)ccn1 [Sorafenib]	0.634 ± 0.37	0.565 ± 0.1
CC(C)c1nc(N(C)S(C)(=O)=O)nc(-c2ccc(F)cc2)c1/C=C/C(O)CC(O)CC(=O)O (stereo not given) [Rosuvastatin]	1.56 ± 0.24	1.12 ± 0.1
CC(=O)OCC(CCn1cnc2cnc(N)nc21)COC(C)=O [Famciclovir]	1.32 ± 0.15	1.26 ± 0.18
CC(C)(C)c1nc(-c2cccc(NS(=O)(=O)c3c(F)cccc3F)c2F)c(-c2ccnc(N)n2)s1.CS(=O)(=O)O [Dabrafenib Mesylate]	0.922 ± 0.18	0.921 ± 0.19
CCOC(=O)OC1(C(=O)OCCl)CCC2C3CCC4=CC(=O)C=CC4(C)C3C(O)CC21C (stereo not given) [Loteprednol etabonate]	1.21 ± 0.051	0.944 ± 0.063
CN(C)C/C=C/C(=O)Nc1cc2c(Nc3ccc(F)c(Cl)c3)ncnc2cc1OC1CCOC1.O=C(O)/C=C\C(=O)O.O=C(O)/C=C\C(=O)O (stereo not given) [Afatinib (BIBW2992) Dimaleate]	0.22 ± 0.11	0.167 ± 0.22
CCCCOc1ccc(CC(=O)NO)cc1 [Bufexamac]	1.2 ± 0.39	0.928 ± 0.073
COc1cc2c3cc1Oc1c(OC)c(OC)cc4c1C(Cc1ccc(O)c(c1)Oc1ccc(cc1)CC3N(C)CC2)N(C)CC4 (stereo not given) [Berbamine]	0.891 ± 0.25	1.08 ± 0.14
O=c1cc[nH]c(=O)[nH]1 [Uracil]	0.909 ± 0.021	0.701 ± 0.11
COc1cc(C2Oc3ccc(C4Oc5cc(O)cc(O)c5C(=O)C4O)cc3OC2CO)ccc1O (stereo not given) [Silymarin]	1.53 ± 0.29	1.21 ± 0.17
N#CC1CC2CC2N1C(=O)C(N)C12CC3CC(CC(O)(C3)C1)C2.O (stereo not given) [Saxagliptin hydrate]	0.79 ± 0.18	1.14 ± 0.091
CC12C=CC(=O)C=C1CCC1C3CC(O)C(O)(C(=O)CO)C3(C)CC(O)C12F (stereo not given) [Triamcinolone]	1.06 ± 0.13	0.805 ± 0.086
O=C([O-])Cc1ccccc1Nc1c(Cl)cccc1Cl.[Na+] [Diclofenac Sodium]	1.3 ± 0.039	1.09 ± 0.084
CN(C(=O)c1c(O)c2ccccc2n(C)c1=O)c1ccccc1 [Roquinimex]	0.937 ± 0.35	1.15 ± 0.038
C/C=C1/C2C=C(C)CC1(N)c1ccc(=O)[nH]c1C2 (single isomer, unassigned; (-)) [(-)-Huperzine A (HupA)]	1.17 ± 0.37	1.29 ± 0.053
COc1cc(N2CCC(N3CCN(C)CC3)CC2)ccc1Nc1ncc(Cl)c(Nc2ccccc2P(C)(C)=O)n1	0.688 ± 0.15	0.41 ± 0.083
